The whole screen tested about 350,000 compounds, of which about 7,000 (2%) were called active. Rule as the data show it: active = activation above about 40%; inconclusive = no clear call, values can overlap the other calls; inactive = below that. Only a selection was taken, and actives are over-represented in it overall.
assay: raisers of Bmi1 knock-in reporter signal – mouse ES cells, Bmi1 luciferase knock-in, single point, esBAF inhibitor project, primary screen (AID 602393); details: 24 h, at 12.5 µM, stronger effect = higher value, 100% = twice the neutral-well signal;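 also: 0% = median of the plate's neutral control wells and 100% = double that signal; a rise in the Bmi1 reporter signal indicates esBAF inhibition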

Row | SMILES | reporter increase
1 | C[C@@H]1CN([C@@H](C)CO)C(=O)c2cc(C#CCN(C)C)cnc2O[C@@H]1CN(C)Cc1ccccn1 | -9.33% (inactive)
2 | CC(C)NC(=O)N(C)C[C@@H]1OCc2ccccc2-c2c(n(C)c3ccccc23)C(=O)N([C@@H](C)CO)C[C@H]1C | -0.481% (inactive)
3 | CO[C@H]1CN(C)C(=O)c2cc(NC(=O)Nc3ccccc3)ccc2OC[C@@H](C)N(C(=O)Nc2c(C)noc2C)C[C@@H]1C | 3.56% (inactive)
4 | CO[C@H]1CN(C)C(=O)c2ccc(NC(=O)C3CCCC3)cc2OC[C@@H](C)NC[C@@H]1C | 0.309% (inactive)
5 | CN(C)C(=O)C[C@@H]1CC[C@@H](NS(=O)(=O)c2ccccc2)[C@H](CO)O1 | -9.26% (inactive)
6 | COc1ccc(-c2ccc3c(c2)O[C@H](CN(C)Cc2ccccc2C(=O)O)[C@H](C)CN([C@@H](C)CO)S3(=O)=O)cc1 | 4.05% (inactive)
7 | COc1ccc(C2CC(c3ccc([N+](=O)[O-])cc3)=NN2C(C)=O)cc1 (centres undefined) | 71.3% (active)
8 | CCC(=O)N1c2ccc(S(=O)(=O)CCC(=O)N3CCN(c4ccccc4)CC3)cc2CC1C (centres undefined) | 29.9% (inactive)
9 | C[C@@H]1CN([C@H](C)CO)S(=O)(=O)c2ccc(C#CC3CCCC3)cc2O[C@@H]1CN(C)Cc1ccccc1C(=O)O | -3.9% (inactive)
10 | O=C(Nc1ccc2c(c1)OCO2)N[C@@H]1CC[C@H](CC(=O)N2CCN(c3ccccc3)CC2)O[C@@H]1CO | -0.613% (inactive)
11 | CC(=O)c1cc(C#N)c(SCC(=O)Nc2nccs2)nc1C | 64.7% (active)
12 | CO[C@H]1CN(C)C(=O)c2cc(NC(=O)C3CC3)ccc2OC[C@H](C)N(CC2CCCC2)C[C@@H]1C | -2.34% (inactive)
13 | C[C@H](CO)N1C[C@H](C)[C@@H](CN(C)C(=O)c2ccncc2)Oc2cc(C3=CCCCC3)ccc2S1(=O)=O | 2.87% (inactive)
14 | C[C@@H](NC(=O)[C@H]1[C@H](CO)[C@H]2Cn3c(cccc3=O)[C@H]2N1C(=O)C1CC1)c1ccccc1 | 2.89% (inactive)
15 | COc1cccc(NC(=O)CSc2nnc(Cc3ccc(OC)c(OC)c3)o2)c1 | -6.14% (inactive)
16 | O=C(NCC[C@@H]1CC[C@@H](NC(=O)Nc2cc(F)ccc2F)[C@H](CO)O1)Nc1ccc(Cl)cc1 | 38.7% (inactive)
17 | COc1ccc(NC(=O)N(C)C[C@@H]2OCc3ccccc3-c3c(n(C)c4ccccc34)C(=O)N([C@H](C)CO)C[C@H]2C)cc1 | -4.05% (inactive)
18 | COc1cccc(C(=O)Nc2cc3c(cc2Br)OCCCO3)c1 | 82% (active)
19 | COc1ccc(S(=O)(=O)Nc2ccc3c(c2)C(=O)N([C@@H](C)CO)C[C@H](C)[C@H](CN(C)Cc2ccc(C(=O)O)cc2)OCCCC[C@@H](C)O3)cc1 | 6.21% (inactive)
20 | COc1cc(OC)cc(C(=O)NNC(=O)Cc2cccs2)c1 | 3.48% (inactive)
